# FBW7 activator – human FBW7 E3 ligase activation, primary screen; Q969H0; AlphaScreen FBW7–phospho-cyclin E peptide binding, activator screen; normalized activity (activation), % at 26.1 µM; 0.13% of 650,000 active; AID 1259310; in the data active means normalized activity above about 1.9%;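 further: purified mutant Fbw7 with reduced substrate affinity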
# TEAD-YAP block – TEAD-YAP interaction inhibition; inhibition, % at 9.12 µM; 1.4% of 640,000 active; HEK-TIYL cells, TEAD-Gal4/YAP UAS-luciferase luminescence; AID 1259422; in the data active means inhibition above about 32%;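 further: 0% = median of test compound wells and 100% = reference inhibitor wells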
# MITF primary – blocks human microphthalmia-associated transcription factor | AlphaScreen MITF homodimerization, bead proximity signal | O75030 | inhibition, % at 2.6 µM | AID 1259374 | 0.91% of 650,000 active; in the data active means inhibition above about 50%;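 further: 0% = vehicle wells with protein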
# GPR151 activ – activators of human GPR151; Q8TDV0; PathHunter beta-arrestin GPR151 cells, luminescence; activation, % at 11.2 µM; 1% of 650,000 active; in the data active means activation above about 4.9%;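 further: 0% = median of compound wells and 100% = cells with positive control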
# GPR151 conf act – human GPR151 activation, confirmation screen | shares compounds with GPR151 activ | 6,700 tested, under 10 active | AID 1508609 | GPR151 PathHunter beta-arrestin cells, luminescence, 90 min; % of EA-reagent control over plate median | activation, % at 11.2 µM;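 active means mean percent activation across replicates above the confirmation screen cutoff of 4.91%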
# GPR119 counter – counter-screen for GPR151 activators: effect on human GPR119; shares compounds with GPR151 activ; GPR119 PathHunter beta-arrestin cells, luminescence, 90 min; 0 = compound-well median, 100 = enzyme-acceptor control; activation, % at 11.2 µM; 0.3% of 6,700 active; AID 1508611;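 active means mean percent activation in the counterscreen above 29.09%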;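 further: counterscreen on off-target GPR119 to flag nonselective hits from the GPR151 activator screen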
# Target sequence (Q8TDV5 whole entry, looked up): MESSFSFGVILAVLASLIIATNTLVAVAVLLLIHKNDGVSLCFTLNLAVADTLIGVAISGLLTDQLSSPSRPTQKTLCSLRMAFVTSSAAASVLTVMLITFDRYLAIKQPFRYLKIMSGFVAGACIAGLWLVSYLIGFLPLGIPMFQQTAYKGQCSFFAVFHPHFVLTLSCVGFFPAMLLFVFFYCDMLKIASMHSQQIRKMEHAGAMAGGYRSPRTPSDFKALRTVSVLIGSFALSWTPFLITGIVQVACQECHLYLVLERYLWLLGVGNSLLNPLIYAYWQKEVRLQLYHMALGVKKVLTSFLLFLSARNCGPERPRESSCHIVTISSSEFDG
# * marks the source's active call; other numbers are inactive results; / = not tested or not shown; ! = a repeat was not active. Hits are enriched below; roughly 3.4% of the tested compounds scored in any of these assays.
SMILES,FBW7 activator,TEAD-YAP block,MITF primary,GPR151 activ,GPR151 conf act,GPR119 counter
CCc1ccccc1N(CC(=O)Nc1ccccc1SC)S(C)(=O)=O,0.1,0.3,3.9,5.6*,-0.2,-5.7
COc1cccc(N2C(=O)/C(=C/c3ccc(-c4ccc(Cl)c(Cl)c4)o3)C=C2c2ccccc2)c1,0.2,0.4,4.4,2.3,/,/
O=S(=O)(c1ccc(F)cc1)N1CCN(C2CCCCCC2)CC1,0.0,-8.7,31.7,-1.0,/,/
COc1cc(NC(=S)N2CCC(C(N)=O)CC2)cc(OC)c1,-0.4,5.4,-12.1,7.5*,0.3,-9.8
COc1ccc(-c2nnc(SCC(=O)Nc3ccc(F)c(Cl)c3)o2)cc1,-0.1,-45.9,-3.8,5.0*,0.1,-7.9
O=C(CC1c2ccccc2Oc2ccccc21)Nc1ccccn1,0.1,25.2,16.9,0.2,/,/
CCn1c(Cc2ccccc2)nnc1SCC(=O)N1CCCCC1,0.1,1.5,7.3,6.3*,0.4,4.0
CC1CCCCN1c1ncnc2c(-c3ccc([N+](=O)[O-])cc3)nsc12 (stereo unspecified),-0.1,-9.6,-1.4,1.2,/,/
O=C(c1ccoc1)N1CCC(Oc2cccc(CN3CCc4ccccc4C3)c2)CC1,0.0,11.3,-1.5,-0.2,/,/
CC(=O)Nc1ccc(C2NN=C(c3ccccc3)S2)cc1 (stereo unspecified),0.1,-35.2,19.0,-3.7,/,/
Cc1ccc(-n2ncc3c(=O)n(CC(=O)Nc4cccc5ccccc45)cnc32)cc1C,0.1,5.2,-7.0,6.7*,-0.2,10.6
CCOC(=O)c1cccc2c3c([nH]c12)C(C(=O)OCC)CCC3 (stereo unspecified),-0.1,-4.0,-9.0,5.0*,0.5,-5.7
CCc1ccc(C(=O)CN2C(=O)CNC2=O)cc1,0.3,-5.6,16.1,-0.9,/,/
CN(C)c1ccc(C(=O)N2CCN(Cc3ccc4c(c3)OCO4)CC2)cc1,-0.8,-11.6,-5.4,0.5,/,/
Cc1sc2nc(CSCC(=O)NCC(F)(F)F)[nH]c(=O)c2c1C,0.0,3.1,6.7,1.9,/,/
Cc1ccc(C(=O)COc2ccc3c(C)cc(=O)oc3c2C)cc1,0.1,-6.7,3.0,0.2,/,/
COCCC1CCCCN1C(=O)CC1(c2ccccc2)CC(=O)N(Cc2ccncc2)C1=O (stereo unspecified),0.0,-7.5,-2.6,0.6,/,/
COc1cccc(NC(=S)NCc2cccnc2)c1,0.3,7.2,15.1,6.1*!,-0.7,0.3
CCCn1nnc(NC(=O)c2ccc(OC)c(Cl)c2)n1,0.0,-8.2,6.9,0.3,/,/
COc1ccc(N2CCN(S(=O)(=O)Cc3ccccc3)CC2)cc1,-0.1,3.6,-9.5,6.8*,-0.9,-11.6
O=C(CSc1nc2ccccc2[nH]1)Nc1cccc(Cl)c1,-0.1,-7.5,3.5,5.1*,-0.4,-2.1
CCOC(=O)c1sc(NC(=O)c2c(F)cccc2F)nc1C,0.0,-6.5,-6.0,7.8*,0.0,16.2
COc1ccc(CCNc2cc(N3CCCC3)ccc2[N+](=O)[O-])cc1OC,-0.2,-5.2,3.4,-0.8,/,/
O=C(O)CCC/C=C\C[C@@H]1[C@@H](/C=C/[C@@H](O)COc2cccc(C(F)(F)F)c2)[C@H](O)C[C@@H]1O,/,/,-4.7,3.9,/,/
COc1cccc(CNC(=O)c2ccc3c(c2)NC(=O)c2ccccc2N3)c1,0.2,-9.8,-10.0,1.8,/,/
SMILES,FBW7 activator,TEAD-YAP block,MITF primary,GPR151 activ,GPR151 conf act,GPR119 counter
CC(C)(C)c1ccc(-c2csc(NC(=O)c3cc(=O)c4ccccc4o3)n2)cc1,1.0,-2.8,8.5,-1.7,/,/
O=C1C2C3C=CC(C3)C2C(=O)N1/N=C/c1ccc([N+](=O)[O-])s1 (stereo unspecified),0.0,-6.3,7.8,-1.0,/,/
Cc1ccc(COc2c(Br)cc(/C=C(\C#N)c3nn(CCO)c(N)c3C#N)cc2Br)cc1,-0.1,-3.8,6.7,6.9*,0.0,4.6
COc1ccc(/C=N/NC(=O)COc2cccc(C)c2)cc1O,-0.1,1.6,1.4,14.1*,0.6,-2.2
COc1cc(NC(=O)NCc2cccs2)c2ncccc2c1,-0.7,8.2,-1.3,5.6*,-0.2,-3.8
COc1ccc(C(=O)Nc2ccnn2C2CCN(C(=O)C3CCOC3)CC2)cc1 (stereo unspecified),0.0,-8.2,4.9,5.8*,0.5,-0.3
N#C/C(=C\c1ccc(Cl)c([N+](=O)[O-])c1)c1nc2ccccc2[nH]1,0.4,-37.0,-0.6,0.6,/,/
Cc1onc(-c2ccccc2)c1C(=O)NCC1Cc2cc(F)cc(-c3cccnc3)c2O1 (stereo unspecified),0.4,6.0,-5.9,1.0,/,/
Cc1ccc(C(=O)CCC(=O)Nc2cc(C)[nH]n2)cc1,-0.1,21.0,7.6,1.9,/,/
O=S(=O)(c1cc(Br)ccc1Br)N1CCN(Cc2ccccc2)CC1,0.4,3.8,8.1,-1.7,/,/
COCCOC(=O)c1c(C)oc2ccc(OCC#N)cc12,0.1,-11.1,4.1,11.3*,-0.6,-7.0
O=[N+]([O-])c1cc(CN2CCc3ccccc3C2)c(O)c2ncccc12,-0.6,8.7,20.7,0.3,/,/
CCC(C(=O)Nc1ccc(F)cc1)n1c2ccccc2c2nc(=O)cc(C)n21 (stereo unspecified),0.0,4.8,11.4,5.3*,-0.5,0.4
CCc1c(C#N)c(N)nc(SCC(=O)c2cc3ccccc3oc2=O)c1C#N,-0.1,-0.3,1.1,9.9*,-0.4,15.4
Cc1cnc(N2CCC(N3CCOCC3)CC2)nc1NCCN(C(C)C)C(C)C,0.2,1.1,-9.0,6.7*,-0.8,6.3
O=C(/C=C/c1ccc(OCc2ccccc2)cc1)NCc1ccco1,-0.1,13.7,3.0,8.0*,0.2,0.4
COc1ccc(OC)c(C2CC(=O)c3c([nH]c(C(=O)OCC4CCCO4)c3C)C2)c1 (stereo unspecified),0.1,1.1,9.9,1.6,/,/
CCCCOC(=S)SCc1ccc(Cl)s1,-0.1,3.0,3.6,6.4*,-0.1,-3.3
COc1cccc(C(=O)N2CC=C[C@@H]2C(=O)NC2CC2)c1,-0.2,-5.4,4.9,0.1,/,/
Cc1csc(Sc2ccc([N+](=O)[O-])cc2C(=O)OC(C)C#N)n1 (stereo unspecified),-0.2,2.3,3.9,5.3*,-0.3,4.5
CCC(=O)N1CCc2cc(S(=O)(=O)CCC(=O)NC3CCCCCC3)ccc21,0.1,-7.0,4.8,5.0*,0.0,0.9
Clc1ccccc1Nc1ncnc2ccc(Br)cc12,-0.1,-5.3,6.8,-0.4,/,/
O=C(NCCN1CCn2cc(OCc3ccc(F)cc3)c(=O)cc2C1=O)C1CC1,0.0,-0.4,5.3,6.7*,0.9,-10.8
Cn1ccc2cc(-c3cc(NCCCN4CCCC4=O)ncn3)ccc21,-0.2,0.9,-17.0,11.4*,0.1,1.0
Cc1ccc(N/C=C/C(=O)c2cccs2)cc1C,1.1,-24.1,6.9,9.6*,-2.3,-19.7
CCc1ccccc1Nc1nncc(=O)[nH]1,0.0,10.5,-1.0,7.2*,-1.6,-9.5
COCCCNC(=O)CN(c1ccc(I)cc1)S(C)(=O)=O,0.3,0.4,11.5,6.7*,-0.1,11.3
